Columns and labels:
[1] = target: Ribosomal protein S6 kinase alpha-6 (Homo sapiens) (UniProt Q9UK32); details: at 1 µM;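 also: each value is a mean inhibition of RSK4 from a GSK PKIS panel screen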
[2] = target: T1, Serine/threonine-protein kinase Sgk1 (Homo sapiens) (UniProt O00141); details: at 0.1 µM
T1 sequence (whole entry): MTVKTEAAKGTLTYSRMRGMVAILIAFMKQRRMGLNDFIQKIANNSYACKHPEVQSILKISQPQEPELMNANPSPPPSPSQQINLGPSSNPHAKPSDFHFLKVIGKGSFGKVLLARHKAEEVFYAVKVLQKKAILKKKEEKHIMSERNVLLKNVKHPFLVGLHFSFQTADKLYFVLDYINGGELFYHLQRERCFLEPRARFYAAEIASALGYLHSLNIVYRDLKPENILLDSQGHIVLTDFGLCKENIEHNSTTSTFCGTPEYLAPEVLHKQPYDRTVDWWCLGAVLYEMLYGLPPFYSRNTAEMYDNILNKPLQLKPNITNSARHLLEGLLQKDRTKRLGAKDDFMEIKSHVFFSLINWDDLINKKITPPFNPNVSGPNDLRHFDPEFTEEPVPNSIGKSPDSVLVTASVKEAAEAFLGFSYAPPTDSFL

[3] = target: T1, Serine/threonine-protein kinase Sgk1 (Homo sapiens); details: at 1 µM
[4] = target: T2, Serine/threonine-protein kinase Sgk2 (Homo sapiens) (UniProt Q9HBY8); details: at 0.1 µM
T2 sequence (whole entry): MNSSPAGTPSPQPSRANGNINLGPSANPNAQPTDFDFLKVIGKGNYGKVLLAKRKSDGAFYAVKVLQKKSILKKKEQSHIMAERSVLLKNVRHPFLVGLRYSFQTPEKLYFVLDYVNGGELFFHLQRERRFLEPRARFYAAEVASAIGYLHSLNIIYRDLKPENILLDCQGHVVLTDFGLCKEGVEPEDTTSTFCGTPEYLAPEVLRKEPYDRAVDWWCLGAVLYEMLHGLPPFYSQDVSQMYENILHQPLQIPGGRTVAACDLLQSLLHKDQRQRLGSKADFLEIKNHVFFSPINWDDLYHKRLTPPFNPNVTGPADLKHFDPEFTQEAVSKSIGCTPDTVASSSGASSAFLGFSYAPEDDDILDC

[5] = target: T2, Serine/threonine-protein kinase Sgk2 (Homo sapiens); details: at 1 µM
[6] = target: T3, Serine/threonine-protein kinase Sgk3 (Homo sapiens) (UniProt Q96BR1); details: at 0.1 µM
T3 sequence (whole entry): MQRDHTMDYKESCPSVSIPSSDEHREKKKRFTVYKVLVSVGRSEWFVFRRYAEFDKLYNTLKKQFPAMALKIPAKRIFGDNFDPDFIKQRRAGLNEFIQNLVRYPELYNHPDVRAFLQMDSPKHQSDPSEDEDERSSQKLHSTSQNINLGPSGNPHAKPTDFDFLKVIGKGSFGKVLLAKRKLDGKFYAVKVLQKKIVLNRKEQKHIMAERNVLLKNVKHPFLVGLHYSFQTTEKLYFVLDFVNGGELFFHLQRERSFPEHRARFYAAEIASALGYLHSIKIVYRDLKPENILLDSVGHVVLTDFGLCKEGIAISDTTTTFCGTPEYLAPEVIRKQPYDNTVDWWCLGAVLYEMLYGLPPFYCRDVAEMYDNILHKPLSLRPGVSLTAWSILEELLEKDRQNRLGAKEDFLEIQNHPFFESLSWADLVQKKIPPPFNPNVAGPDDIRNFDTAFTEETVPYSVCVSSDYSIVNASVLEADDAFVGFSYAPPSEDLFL

[7] = target: T3, Serine/threonine-protein kinase Sgk3 (Homo sapiens); details: at 1 µM
[8] = target: 5'-AMP-activated protein kinase catalytic subunit alpha-1 (Homo sapiens) (UniProt Q13131); details: at 0.1 µM
Sequence of 5'-AMP-activated protein kinase catalytic subunit alpha-1 (Homo sapiens) (Q13131 whole entry, looked up): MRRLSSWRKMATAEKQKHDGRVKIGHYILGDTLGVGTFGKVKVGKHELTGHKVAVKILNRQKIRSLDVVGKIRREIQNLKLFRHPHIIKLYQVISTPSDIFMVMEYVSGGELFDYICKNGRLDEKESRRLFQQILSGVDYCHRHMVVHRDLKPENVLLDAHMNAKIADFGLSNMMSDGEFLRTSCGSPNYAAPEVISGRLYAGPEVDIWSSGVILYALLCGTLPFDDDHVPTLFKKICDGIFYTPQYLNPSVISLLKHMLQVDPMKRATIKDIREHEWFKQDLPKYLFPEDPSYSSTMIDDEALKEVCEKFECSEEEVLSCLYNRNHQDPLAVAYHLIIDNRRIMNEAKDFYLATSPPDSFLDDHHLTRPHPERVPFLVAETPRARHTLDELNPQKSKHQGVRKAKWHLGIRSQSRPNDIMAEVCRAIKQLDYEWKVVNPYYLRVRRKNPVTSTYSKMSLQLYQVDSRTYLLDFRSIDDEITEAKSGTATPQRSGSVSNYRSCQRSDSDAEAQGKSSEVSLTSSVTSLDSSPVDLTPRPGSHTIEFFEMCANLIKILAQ

[9] = target: 5'-AMP-activated protein kinase catalytic subunit alpha-1 (Homo sapiens) (UniProt Q13131); details: at 1 µM
[10] = target: 5'-AMP-activated protein kinase catalytic subunit alpha-2 (Homo sapiens) (UniProt P54646); details: at 0.1 µM
Sequence of 5'-AMP-activated protein kinase catalytic subunit alpha-2 (Homo sapiens) (P54646 whole entry, looked up): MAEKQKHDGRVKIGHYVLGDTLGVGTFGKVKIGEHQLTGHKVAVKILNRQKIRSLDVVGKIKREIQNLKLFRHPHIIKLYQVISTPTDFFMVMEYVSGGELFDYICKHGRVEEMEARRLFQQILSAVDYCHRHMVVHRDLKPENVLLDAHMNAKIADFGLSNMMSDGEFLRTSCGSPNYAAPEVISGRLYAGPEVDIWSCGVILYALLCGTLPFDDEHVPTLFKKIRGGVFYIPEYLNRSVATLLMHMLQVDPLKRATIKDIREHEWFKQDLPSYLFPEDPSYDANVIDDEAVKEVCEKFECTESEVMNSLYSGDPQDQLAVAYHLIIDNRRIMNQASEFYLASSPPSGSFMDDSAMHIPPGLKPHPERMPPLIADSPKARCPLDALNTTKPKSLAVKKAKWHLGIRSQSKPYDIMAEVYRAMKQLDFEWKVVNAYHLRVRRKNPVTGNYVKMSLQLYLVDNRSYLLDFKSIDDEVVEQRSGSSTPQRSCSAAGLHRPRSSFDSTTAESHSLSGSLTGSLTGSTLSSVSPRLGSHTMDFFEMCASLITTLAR

[11] = target: 5'-AMP-activated protein kinase catalytic subunit alpha-2 (Homo sapiens) (UniProt P54646); details: at 1 µM
[12] = target: T4, NUAK family SNF1-like kinase 1 (Homo sapiens) (UniProt O60285); details: at 0.1 µM
T4 sequence (whole entry): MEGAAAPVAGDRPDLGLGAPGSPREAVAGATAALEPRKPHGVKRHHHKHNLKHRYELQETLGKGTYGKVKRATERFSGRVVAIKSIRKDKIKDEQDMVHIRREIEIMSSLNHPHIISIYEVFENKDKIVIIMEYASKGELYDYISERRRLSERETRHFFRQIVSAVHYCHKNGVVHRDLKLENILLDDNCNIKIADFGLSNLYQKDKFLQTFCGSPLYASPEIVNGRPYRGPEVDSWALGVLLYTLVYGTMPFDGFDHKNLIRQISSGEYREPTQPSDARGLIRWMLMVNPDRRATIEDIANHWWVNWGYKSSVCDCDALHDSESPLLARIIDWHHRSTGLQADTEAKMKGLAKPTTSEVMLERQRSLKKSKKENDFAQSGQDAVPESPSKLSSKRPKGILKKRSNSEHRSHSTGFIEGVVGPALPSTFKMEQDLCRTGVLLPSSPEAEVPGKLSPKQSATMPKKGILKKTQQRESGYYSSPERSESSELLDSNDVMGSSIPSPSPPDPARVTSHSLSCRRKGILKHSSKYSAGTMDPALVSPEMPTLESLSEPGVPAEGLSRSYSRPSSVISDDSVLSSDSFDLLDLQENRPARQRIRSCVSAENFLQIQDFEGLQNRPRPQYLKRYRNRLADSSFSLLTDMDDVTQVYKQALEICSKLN

[13] = target: T4, NUAK family SNF1-like kinase 1 (Homo sapiens); details: at 1 µM
[14] = target: T5, Serine/threonine-protein kinase BRSK1 (Homo sapiens) (UniProt Q8TDC3); details: at 0.1 µM
T5 sequence (whole entry): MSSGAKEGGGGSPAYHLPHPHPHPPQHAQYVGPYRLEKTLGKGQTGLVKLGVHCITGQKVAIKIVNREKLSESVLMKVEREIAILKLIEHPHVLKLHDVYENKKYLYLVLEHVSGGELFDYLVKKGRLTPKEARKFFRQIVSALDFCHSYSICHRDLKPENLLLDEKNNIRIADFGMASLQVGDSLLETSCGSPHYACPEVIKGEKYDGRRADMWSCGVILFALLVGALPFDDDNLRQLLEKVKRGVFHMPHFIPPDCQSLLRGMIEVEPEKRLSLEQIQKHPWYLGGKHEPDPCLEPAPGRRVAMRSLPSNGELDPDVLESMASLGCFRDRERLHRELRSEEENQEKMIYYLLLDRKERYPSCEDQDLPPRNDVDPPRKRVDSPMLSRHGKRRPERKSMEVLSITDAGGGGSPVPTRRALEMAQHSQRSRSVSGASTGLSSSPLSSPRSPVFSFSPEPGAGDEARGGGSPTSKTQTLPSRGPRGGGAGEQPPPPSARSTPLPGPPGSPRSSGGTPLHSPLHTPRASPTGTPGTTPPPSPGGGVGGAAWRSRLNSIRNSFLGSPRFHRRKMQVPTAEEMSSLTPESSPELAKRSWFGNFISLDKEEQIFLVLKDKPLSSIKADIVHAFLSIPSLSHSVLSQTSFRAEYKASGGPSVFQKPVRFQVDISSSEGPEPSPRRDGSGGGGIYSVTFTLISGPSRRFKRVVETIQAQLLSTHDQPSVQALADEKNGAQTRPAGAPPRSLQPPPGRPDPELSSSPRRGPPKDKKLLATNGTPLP

[15] = target: T5, Serine/threonine-protein kinase BRSK1 (Homo sapiens); details: at 1 µM
[16] = target: T6, Serine/threonine-protein kinase BRSK2 (Homo sapiens) (UniProt Q8IWQ3); details: at 0.1 µM
T6 sequence (whole entry): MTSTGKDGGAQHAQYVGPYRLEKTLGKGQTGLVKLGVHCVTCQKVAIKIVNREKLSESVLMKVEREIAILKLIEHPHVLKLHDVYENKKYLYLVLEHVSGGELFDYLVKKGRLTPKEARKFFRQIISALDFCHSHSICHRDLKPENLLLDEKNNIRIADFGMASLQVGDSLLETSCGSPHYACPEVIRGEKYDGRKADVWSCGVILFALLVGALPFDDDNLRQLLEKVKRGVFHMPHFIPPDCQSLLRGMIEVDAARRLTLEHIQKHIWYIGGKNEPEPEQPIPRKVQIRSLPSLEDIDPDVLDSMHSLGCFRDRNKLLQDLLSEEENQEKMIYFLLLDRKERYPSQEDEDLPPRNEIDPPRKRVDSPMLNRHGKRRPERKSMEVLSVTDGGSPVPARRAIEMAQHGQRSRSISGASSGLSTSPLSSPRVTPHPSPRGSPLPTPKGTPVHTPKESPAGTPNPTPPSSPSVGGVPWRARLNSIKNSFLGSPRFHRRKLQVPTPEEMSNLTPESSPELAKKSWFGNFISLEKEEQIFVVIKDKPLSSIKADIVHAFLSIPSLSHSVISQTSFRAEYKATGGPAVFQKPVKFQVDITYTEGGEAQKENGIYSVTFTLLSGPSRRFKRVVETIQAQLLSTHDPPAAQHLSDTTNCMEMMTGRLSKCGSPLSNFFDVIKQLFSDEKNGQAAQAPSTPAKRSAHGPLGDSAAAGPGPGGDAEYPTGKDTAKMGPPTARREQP

[17] = target: T6, Serine/threonine-protein kinase BRSK2 (Homo sapiens); details: at 1 µM
[18] = target: Calcium/calmodulin-dependent protein kinase type 1D (Homo sapiens) (UniProt Q8IU85); details: at 0.1 µM
Sequence of Calcium/calmodulin-dependent protein kinase type 1D (Homo sapiens) (Q8IU85 whole entry, looked up): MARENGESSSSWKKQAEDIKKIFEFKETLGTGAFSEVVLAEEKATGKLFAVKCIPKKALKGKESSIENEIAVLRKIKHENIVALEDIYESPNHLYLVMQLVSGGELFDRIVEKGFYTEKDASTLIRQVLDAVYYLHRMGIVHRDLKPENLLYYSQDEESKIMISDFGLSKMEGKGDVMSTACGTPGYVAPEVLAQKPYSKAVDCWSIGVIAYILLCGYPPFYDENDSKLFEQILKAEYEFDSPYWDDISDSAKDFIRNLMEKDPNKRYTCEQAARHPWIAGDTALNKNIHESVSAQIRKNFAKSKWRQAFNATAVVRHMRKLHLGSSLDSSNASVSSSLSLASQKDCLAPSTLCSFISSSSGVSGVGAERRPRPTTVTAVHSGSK

[19] = target: Calcium/calmodulin-dependent protein kinase type 1D (Homo sapiens) (UniProt Q8IU85); details: at 1 µM
[20] = target: Calcium/calmodulin-dependent protein kinase type II subunit alpha (Homo sapiens) (UniProt Q9UQM7); details: at 0.1 µM;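 also: reported values are averages (mean inhibition of CAMK2A)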
Sequence of Calcium/calmodulin-dependent protein kinase type II subunit alpha (Homo sapiens) (Q9UQM7 whole entry): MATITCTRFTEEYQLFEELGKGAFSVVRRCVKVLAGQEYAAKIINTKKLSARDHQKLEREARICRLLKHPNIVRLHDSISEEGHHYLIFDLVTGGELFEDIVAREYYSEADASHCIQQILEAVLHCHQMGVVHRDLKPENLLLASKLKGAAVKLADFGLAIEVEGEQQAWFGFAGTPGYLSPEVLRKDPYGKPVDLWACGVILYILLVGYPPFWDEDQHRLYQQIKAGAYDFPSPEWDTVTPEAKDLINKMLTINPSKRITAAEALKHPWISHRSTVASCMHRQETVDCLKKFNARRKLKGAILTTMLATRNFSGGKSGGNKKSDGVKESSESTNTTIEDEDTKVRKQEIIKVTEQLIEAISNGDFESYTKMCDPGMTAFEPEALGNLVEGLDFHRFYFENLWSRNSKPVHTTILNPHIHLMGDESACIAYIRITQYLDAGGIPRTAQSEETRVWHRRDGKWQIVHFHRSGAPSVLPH

Sequence of Ribosomal protein S6 kinase alpha-6 (Homo sapiens) (Q9UK32 whole entry): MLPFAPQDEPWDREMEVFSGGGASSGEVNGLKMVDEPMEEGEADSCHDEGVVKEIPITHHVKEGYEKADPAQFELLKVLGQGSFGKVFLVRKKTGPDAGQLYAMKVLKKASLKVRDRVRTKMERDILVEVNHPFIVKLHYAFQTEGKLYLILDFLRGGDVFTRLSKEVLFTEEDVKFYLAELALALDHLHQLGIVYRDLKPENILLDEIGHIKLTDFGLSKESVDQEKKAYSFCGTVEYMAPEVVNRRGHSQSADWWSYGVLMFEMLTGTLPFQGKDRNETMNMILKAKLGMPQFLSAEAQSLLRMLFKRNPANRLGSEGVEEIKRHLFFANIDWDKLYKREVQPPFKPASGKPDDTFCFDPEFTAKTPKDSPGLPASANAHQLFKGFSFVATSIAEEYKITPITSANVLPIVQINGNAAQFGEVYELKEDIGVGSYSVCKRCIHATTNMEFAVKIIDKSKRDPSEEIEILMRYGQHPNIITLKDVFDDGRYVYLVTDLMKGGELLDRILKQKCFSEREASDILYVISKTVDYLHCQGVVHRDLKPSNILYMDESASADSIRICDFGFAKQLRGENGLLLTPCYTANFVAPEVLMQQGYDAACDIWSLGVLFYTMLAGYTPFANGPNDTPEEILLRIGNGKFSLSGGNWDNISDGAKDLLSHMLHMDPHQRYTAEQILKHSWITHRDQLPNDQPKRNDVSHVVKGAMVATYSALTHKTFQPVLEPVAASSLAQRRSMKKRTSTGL

SMILES	inhibition [1]	inhibition [2]	inhibition [3]	inhibition [4]	inhibition [5]	inhibition [6]	inhibition [7]	inhibition [8]	inhibition [9]	inhibition [10]	inhibition [11]	inhibition [12]	inhibition [13]	inhibition [14]	inhibition [15]	inhibition [16]	inhibition [17]	inhibition [18]	inhibition [19]	inhibition [20]
CS(=O)(=O)Nc1ccc(-c2cc(-c3ccccc3)cc(C(N)=O)c2N)cc1	0.06%	0.87%	2.29%	9.08%	0.51%	0.13%	2.54%	0.7%	1.42%	5.24%	1.49%	-2.25%	1.62%	-0.36%	-0.05%	0.92%	2.21%	-0.99%	-0.47%	-1.51%
COc1cc(N2CCN(C(C)C)CC2)ccc1Nc1nc(Nc2cccc(F)c2C(=O)O)c2cc[nH]c2n1	13%	0.41%	5.92%	0.2%	3.35%	3.6%	4.41%	3.98%	5.67%	0.48%	2.95%	5.3%	5.91%	-0.39%	0.33%	1.72%	3.39%	-0.23%	4.47%	3.99%
CCS(=O)(=O)c1ccc(OC)c(Nc2ncc(-c3cccc(C(C)=O)c3)o2)c1	2.13%	0.32%	5.11%	2.27%	3.41%	1.59%	2.93%	2.21%	4.72%	-0.37%	3.65%	2.25%	4.46%	-0.38%	3.68%	1.58%	4.09%	0.3%	-0.69%	2.75%
NS(=O)(=O)c1ccc(N/N=C2\C(=O)Nc3ccc(C(=O)NCc4ccncc4)cc32)cc1	11.3%	3.41%	12.9%	0.65%	8.08%	4.07%	8.33%	41.7%	75.5%	5.3%	34.9%	18.9%	59.5%	6.67%	39.7%	17.2%	55.8%	-0.48%	-0.33%	2.84%
CN(c1ccc(NC(=O)NCCN2CCOCC2)cc1)c1ccnc(Nc2ccc(CS(C)(=O)=O)cc2)n1	2.33%	2.3%	5%	1.89%	3.1%	4.46%	2.63%	3.65%	4.22%	0.93%	4.4%	8.2%	41.6%	-2.24%	4.74%	2.43%	5.48%	-0.41%	0.15%	1.72%

From ChEMBL document CHEMBL1961873, “Compounds: GSK PKIS; Assays: Nanosyn kinase panel” (2012)
